# Experimental data taken from PubChem BioAssay (NCI).
# This is part of a sample that, as a whole, favours compounds with a hit. Of some 83,000 tested, about 20% had one in any assay.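 Growth was measured after 48 h exposure to one concentration of compound in 96-well plates. Values under 10 count as active.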 A number with no mark means an inactive call. Activity calls are given as the source filed them.
# Assays:
# Assay in all cases: NCI-60 one-dose screen, 48 h (100 = growth as untreated, 0 = no growth, -100 = all killed)
# Conditions in all cases: 10 µM unless noted
# T-47D breast = tested on: T-47D breast
# BT-549 breast = tested on: BT-549 breast
# MDA-MB-435 melanoma = tested on: MDA-MB-435 melanoma
# SW-620 colon = tested on: SW-620 colon
# MCF7 breast = tested on: MCF7 breast
# HCT-116 colon = tested on: HCT-116 colon
# HCC-2998 colon = tested on: HCC-2998 colon
# KM12 colon = tested on: KM12 colon
Structure (SMILES),growth (T-47D breast),growth (BT-549 breast),growth (MDA-MB-435 melanoma),growth (SW-620 colon),growth (MCF7 breast),growth (HCT-116 colon),growth (HCC-2998 colon),growth (KM12 colon)
Cc1cc(Nc2nc(-c3cccnc3)nc3ccccc23)n[nH]1,27.2%,47.2%,56.2%,47%,23%,30.9%,69.7%,19.1%
CCN(CC)CCCC(C)NCCCNc1cccc2cccnc12 (stereo not drawn),89.5%,102%,106%,96.5%,95.9%,95.4%,82.5%,102%
Cc1ccc(-c2nc(/C=N/Nc3cc(C)nc4ccc(Br)cc34)c(C)o2)cc1,-8.4% (active),86.3%,-95.1% (active),-84.7% (active),-78.6% (active),-65.8% (active),-63.4% (active),-39.9% (active)
COc1ccc(-c2cc(-c3ccc(N(C)C)cc3)nc(NC(=O)c3ccncc3)n2)cc1,88.9%,104%,104%,98.7%,78%,94%,100%,97.8%
Clc1nc(Cl)c2c3c(sc2n1)CCCC3,38.4%,13.3%,49.3%,34.3%,30.7%,12.5%,97.6%,74.2%
O=C1c2cc3c(cc2-c2c1c1cc(F)c(F)cc1c(=O)n2C[C@H](O)CO)OCO3,-9.55% (active),0.808% (active),-11% (active),11.7%,3.86% (active),3.5% (active),10.7%,5.01% (active)
COc1cc2nc3cc([N+](=O)[O-])ccc3c(NCCCNCC(C)(C)O)c2cc1OC,-40.6% (active),-71.3% (active),-85.8% (active),-11.8% (active),-33.5% (active),-46% (active),-70.2% (active),-47.2% (active)
CC1=C(C)C(=O)OC([C@](C)(O)[C@]2(O)CC[C@@]3(O)[C@@H]4C[C@H]5O[C@]56CC=CC(=O)[C@]6(C)[C@H]4CC[C@]23COC(=O)c2ccc(C)o2)C1 (stereo partly drawn),-57.1% (active),-49.3% (active),-76.9% (active),-55.6% (active),-66.2% (active),-43.5% (active),-73.7% (active),-69% (active)
O=S(=O)(Nc1ccc(Cl)cc1Cl)c1ccc(-c2cnc(C3CC3)o2)cc1,33.9%,47%,-5.62% (active),21%,15.3%,24.9%,39.3%,33.3%
CCCC(=O)Oc1ccc(/C(=C(/CC)Cc2ccccc2)c2ccc(OCCN3CCCC3)cc2)cc1,48.9%,85.3%,57.1%,80.5%,24.9%,68.7%,42.6%,70.8%
O=[N+]([O-])c1cccc(-c2nc3sccn3c2-c2ccnc(NCCCNS(=O)(=O)c3ccc(Br)cc3)n2)c1,1.8% (active),38%,46.6%,98.1%,34%,56.9%,102%,40.5%
CCCCCCCCCCCCCCCCCCNC(=O)[C@H]1CSC(c2ccc(F)c(OC)c2)N1 (stereo partly drawn),-72.3% (active),-75.9% (active),-92.7% (active),-74.5% (active),-71.7% (active),-85.5% (active),-91.4% (active),-72.3% (active)
COc1cc(OC)c(/C=C/C(=O)c2c(OC)cc(OC)cc2OC)c(OC)c1,13%,33.4%,-34.8% (active),8.71% (active),19.5%,8.7% (active),30.3%,9.29% (active)
COc1ccc2nc(NC(=O)c3cccnc3Nc3cc(OC)c(OC)c(OC)c3)sc2c1,-7.17% (active),-90.5% (active),7.52% (active),27.8%,8.16% (active),-2.4% (active),77.8%,11.9%
COc1ccc(S(=O)(=O)NCCCNc2nccc(-c3c(-c4cccc(N)c4)nc4sccn34)n2)cc1,63%,102%,70.2%,138%,69.3%,99.2%,144%,39.4%
O=C(CCCN1CCOCC1)Nc1ccc(Cn2nnc3c2C(=O)c2nnn(Cc4ccc(NC(=O)CCCN5CCOCC5)cc4)c2C3=O)cc1,-16.5% (active),42.6%,-78.9% (active),30.2%,-58.6% (active),0.281% (active),13.1%,65.3%

Structure (SMILES),growth (T-47D breast),growth (BT-549 breast),growth (MDA-MB-435 melanoma),growth (SW-620 colon),growth (MCF7 breast),growth (HCT-116 colon),growth (HCC-2998 colon),growth (KM12 colon)
O=C1Nc2c(ccc(Cl)c2Cl)/C1=C/c1cc(Br)c(O)c(Br)c1,54.8%,29.2%,-29.4% (active),36.1%,52.8%,58.4%,68.7%,32.5%
CCOC(=O)/C=C/c1ccc(C(=O)OCC)[nH]1,34.9%,88.2%,-39.5% (active),19.2%,25.7%,26.3%,44.1%,26.6%
COc1ccc(-c2cn3c(-c4ccc(OC)cc4)cnc3c(Oc3ccc4c(C)cc(=O)oc4c3)n2)cc1,45.3%,29.2%,37.2%,39%,44.2%,33.9%,77.1%,43%
COc1cc(C2CC(=O)Nc3c2c(C)nn3-c2nc3ccccc3[nH]2)cc(OC)c1OC (stereo not drawn),103%,113%,103%,97.4%,88.1%,107%,93.7%,123%
CSc1nc(NCCCNc2ccnc3cc(Cl)ccc23)cc(-c2ccccc2)n1,66.3%,86.9%,55.4%,72%,6.05% (active),43.1%,-59.6% (active),68.3%
COc1ccc(-c2cc(/C=C3\C(=O)Nc4ccc(Cl)cc43)[nH]n2)cc1,47.4%,55.4%,-27.4% (active),26.9%,17%,26.8%,94.3%,43.8%
C=C1CC[C@@H]2[C@](C)(COC(C)=O)[C@H](OC(C)=O)CC[C@@]2(C)[C@@H]1CC(Nc1ccc(S(=O)(=O)Nc2nc(C)cc(C)n2)cc1)C1=CCOC1=O (stereo partly drawn),68.8%,71.9%,67%,40%,40.3%,39.2%,100%,64.7%
COc1cc(C(=O)/C=C/c2c(C)n([O-])c3ccc(C)cc3[n+]2=O)cc(OC)c1OC,17.6%,76.7%,60.1%,0.477% (active),29.4%,15%,104%,34.8%
O=C1Nc2ccc(Br)cc2C12CC(c1ccccc1)=NN2 (stereo not drawn),71.6%,47.8%,-21.1% (active),18.6%,18.3%,22.9%,75.2%,30.6%
O=C(CN1CCOCC1)Nc1ccc(Cn2nnc3c2C(=O)c2nnn(Cc4ccc(NC(=O)CN5CCOCC5)cc4)c2C3=O)cc1,-26.5% (active),-95.6% (active),-77.1% (active),4.23% (active),-62% (active),-75.1% (active),-42% (active),6.44% (active)
COc1ccc(-n2c(C)nc3c(c(C)nn3-c3ccccc3)c2=O)cc1,55.9%,9.9% (active),4.94% (active),23.1%,11.5%,3.27% (active),16.6%,11.3%
Nc1nc(SCc2ccccc2)c2ncn(C3CCCC3)c2n1,98.7%,116%,104%,102%,91.7%,107%,107%,113%
COc1ccccc1N1CCN(CCn2c(=O)c3c(c4ccccc4n3C)n(C)c2=O)CC1,64.4%,99.3%,106%,98.9%,93.2%,98.4%,104%,103%
COc1cc(/C=C2\CN(C(=O)CCN3CCC(=NO)CC3)C/C(=C\c3cc(OC)c(OC)c(OC)c3)C2=O)cc(OC)c1OC,4.37% (active),-81.4% (active),-81.9% (active),-74.5% (active),-54.3% (active),-56.7% (active),-79.8% (active),-83.9% (active)
C=C1CC2(OC1=O)C(=O)N(CCCCCCCCCCCCN1C(=O)C3(CC(=C)C(=O)O3)c3ccccc31)c1ccccc12 (stereo not drawn),64.8%,84%,73.1%,26.1%,38%,61.3%,92.8%,93.6%
